From PubChem BioAssay AID2528 (National Center for Advancing Translational Sciences (NCATS), 2010)
Several values for one entry are separate records, joined by “and”; a condition that tells them apart may be missing. Equal entries are not always repeated. The whole screen tested about 350,000 compounds, of which about 700 (0.2%) were called active. The full list was thinned out, with actives kept by preference. A number with no mark means an inactive call. The call rests on the fitted dose curve; in most records, active means well fitted inhibition curve with a large enough effect; inconclusive means small, poorly fitted or top-dose-only effect; inactive means flat fitted curve, though single readings scatter. Bridge positions count the residues as written; N and C are the ends. Peptide text beside a SMILES is read from it.

Molecular target: RecQ-like DNA helicase BLM (Homo sapiens) (UniProt P54132)
Sequence (P54132 whole entry, looked up): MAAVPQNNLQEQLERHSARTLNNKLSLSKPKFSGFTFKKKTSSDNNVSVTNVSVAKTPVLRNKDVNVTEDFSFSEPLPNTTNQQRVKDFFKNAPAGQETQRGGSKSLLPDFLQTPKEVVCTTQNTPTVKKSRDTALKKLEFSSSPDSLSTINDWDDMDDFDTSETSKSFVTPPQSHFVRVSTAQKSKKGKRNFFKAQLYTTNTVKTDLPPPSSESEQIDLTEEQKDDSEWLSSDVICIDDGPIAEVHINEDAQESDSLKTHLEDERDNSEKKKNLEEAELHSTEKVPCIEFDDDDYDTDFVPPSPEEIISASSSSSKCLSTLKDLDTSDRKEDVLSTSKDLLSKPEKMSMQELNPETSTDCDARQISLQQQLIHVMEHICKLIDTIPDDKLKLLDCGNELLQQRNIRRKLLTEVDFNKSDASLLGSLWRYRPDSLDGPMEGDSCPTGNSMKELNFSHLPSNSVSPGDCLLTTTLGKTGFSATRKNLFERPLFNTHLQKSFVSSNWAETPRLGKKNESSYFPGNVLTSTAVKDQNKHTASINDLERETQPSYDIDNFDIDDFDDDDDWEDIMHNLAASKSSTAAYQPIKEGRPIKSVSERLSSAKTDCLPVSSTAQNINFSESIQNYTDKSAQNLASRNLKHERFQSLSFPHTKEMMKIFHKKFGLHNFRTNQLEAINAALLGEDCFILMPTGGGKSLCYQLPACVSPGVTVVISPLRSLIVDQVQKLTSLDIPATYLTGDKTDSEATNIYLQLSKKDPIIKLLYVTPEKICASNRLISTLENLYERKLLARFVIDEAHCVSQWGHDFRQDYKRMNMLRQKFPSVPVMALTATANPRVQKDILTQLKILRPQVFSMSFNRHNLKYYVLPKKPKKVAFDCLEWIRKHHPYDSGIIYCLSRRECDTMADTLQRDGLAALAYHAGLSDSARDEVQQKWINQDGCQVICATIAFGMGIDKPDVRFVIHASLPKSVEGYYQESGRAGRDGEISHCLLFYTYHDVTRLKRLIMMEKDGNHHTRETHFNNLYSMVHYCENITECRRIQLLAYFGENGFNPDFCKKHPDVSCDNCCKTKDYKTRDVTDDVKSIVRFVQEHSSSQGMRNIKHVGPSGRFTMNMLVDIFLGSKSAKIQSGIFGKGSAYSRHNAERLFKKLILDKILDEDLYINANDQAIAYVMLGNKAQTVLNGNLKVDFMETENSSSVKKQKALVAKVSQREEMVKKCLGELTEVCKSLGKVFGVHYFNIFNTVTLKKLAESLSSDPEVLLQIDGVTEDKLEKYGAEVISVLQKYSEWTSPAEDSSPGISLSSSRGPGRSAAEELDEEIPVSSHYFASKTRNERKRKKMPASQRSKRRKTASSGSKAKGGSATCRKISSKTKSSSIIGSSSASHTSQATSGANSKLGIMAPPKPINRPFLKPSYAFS
Test: qHTS Assay for Inhibitors of Bloom's syndrome helicase (BLM); further: nearly all actives have a fitted effect of over 35% in size
Conditions: recombinant BLM DNA unwinding, fluorescence dequenching; series mostly up to 56.1 µM; activity change, negative = inhibition: at the top concentration
From the text: Survival of cells and the faithful propagation of the genome depend on elaborate mechanisms of detecting and repairing DNA damage. Treatment of advanced cancer relies on radiation therapy or chemotherapy, which kill cancer cells by causing extensive DNA damage. It is often found, that cancer cells develop resistance to therapy through enhanced activity of DNA repair functions; this has led to an increased interest in developing drugs that interfere with DNA repair, which could sensitize cancer cells to conventional therapy.
This validation qHTS assay pertains to human BLM, which is important in resolving abnormal DNA structures formed during replication or homologous recombination. Shutting down the expression of BLM leads to chromosomal instability and higher radiation sensitivity in cultured cells.
The validation assay was a fluorescence quenching based kinetic qHTS for BLM Helicase DNA unwinding. The activity was measured as ATP-dependent separation of a 20-bp DNA duplex extended by 30-nt single-stranded tails (forked duplex). The forked DNA substrate was tagged with rhodamine fluorophore (carboxytetramethyl rhodamine, TAMRA) and BHQ-2 (Black Hole Quencher 2) dark quencher. Strand separation results in an increase in the fluorescence of TAMRA (excitation 525 nm, emission 598 nm). This substrate construct operates in a red-shifted region where very few compound library members have been noted to fluoresce (PubChem AIDs 593 and 594). An additional feature of the assay is the inclusion of 2.5 ug/ml poly (dIdC), to reduce interference by compounds such as DNA intercalators, a major source of false inhibitors.
Ian Hickson, University of Oxford
Opher Gileadi, Structural Genomics Consortium, University of Oxford
Screening Center PI: Austin, C.P.
Screening Center: NIH Chemical Genomics Center [NCGC]
Three uL of reaction buffer (25 mM Tris-HCl (pH 8.0), 5 mM NaCl, 2 mM MgCl2, 1mM DTT, 0.01% Tween- 20, and 2.5 ug/ml poly(dI-dC), including enzyme (50 nM BLM), were dispensed into a 1536-well Greiner black assay plate via solenoid-valve based nanoliter dispensers. Compounds (23 nl each in columns 5-48) and control (23 nl each in column 2 as dose-response) were transferred via a Kalypsys pintool equipped with a 1536-pin array. The plates were incubated for 15 min at room temperature, and then 1 ul of substrates (200 nM DNA and 2 mM ATP, final concentrations) was added to start the reaction. The plate was transferred into a ViewLux high-throughput CCD imager where the reaction progress was measured in a discontinuous kinetic mode (two reads spaced 2 hours apart, with intermediate room temperature incubation of the covered assay plate) by using standard red-fluorescence optics (excitation filter 525 nm, emission filter 598 nm). Enzyme-free and vehicle (DMSO) controls were included for signal normalization.
Potency means the concentration at half of the fitted maximal effect.

SMILES	activity change, negative = inhibition	Potency
COc1ccc(NC(=O)CSc2nc(N)c(-c3ccccc3)c(=O)[nH]2)cc1	-0.862%	
COC(=O)[C@@]1(C)C=C[C@@H](Cc2ccccc2)N1C(C)=O	0.615%	
COC(=O)C1=C(C)N(Cc2ccccc2)C2=C3C(=O)N(c4ccccc4)C(=O)C3[C@@](O)(C(=O)OC)C(=O)N2C1c1ccccc1 (some centres not stated)	-3.25% [at 12.4 µM] and -3.97% [at 12.4 µM]	
CCCc1nc2c(c(=O)c3ccccc3n2C)c(=O)n1C1CCCCCC1	-2.78%	
CC(C)C1=CC2=CC[C@H]3[C@](C)(C(=O)O)CCC[C@]3(C)C2CC1 (some centres not stated)	4.37%	
C[C@@H](O)[C@@H]1NC(=O)[C@H](CCCCN)NC(=O)[C@H](Cc2c[nH]c3ccccc23)NC(=O)[C@H](Cc2ccccc2)NC(=O)[C@H](Cc2ccccc2)NC(=O)[C@H](CC(N)=O)NC(=O)[C@H](CCCCN)NC(=O)[C@@H](NC(=O)[C@@H]2CCCN2)CSSC[C@@H](C(=O)N[C@@H](CCCCN)C(=O)O)NC(=O)[C@H](CO)NC(=O)[C@H](CO)NC(=O)[C@H](Cc2ccccc2)NC1=O (H-PCKNFFWKTFSSCK-OH; disulfide 2-13)	21.2%	
Cc1nc([N+](=O)[O-])cn1CC(=O)Nc1ccc2c(c1)OCO2	-1.2%	
COC(C)C(C(=O)OCC1=CCN2CC[C@H](O)[C@@H]12)C(C)C (some centres not stated)	3%	
Clc1ccccc1CSc1nncn2c1cc1occc12	-3.01%	
CCOC(=O)c1ccc(-c2ccc(/C=C(\C#N)C(=O)Nc3ccc(OCC)cc3)o2)cc1	-5.55%	
CCc1c2c(nc3ccc(O)cc13)-c1cc3c(c(=O)n1C2)COC(=O)[C@]3(O)CC	2.37%	
FC(F)(F)c1ccccc1-c1nc(-n2ccnc2)c2ccccc2n1	-3.83%	
COc1cc(OC)c(NC(=O)c2nc(-c3ccncc3)no2)cc1Cl	1.3%	
Nc1nc2[nH]c(=O)c(=O)[nH]c2c(=O)[nH]1	5.91%	
N#Cc1c(C(F)(F)F)cc(-c2cccs2)nc1N1CCCCC1	-2.96%	
CC1=C2[C@@H](O)[C@H]([C@@H](C)C(=O)NCCC(C)C)CC[C@@]2(C)C=CC1=O	-1.03%	
CCCC[C@H]1C(=O)N(c2ccccc2)N(c2ccc(O)cc2)C1=O	2.14% [at 21.4 µM]	
C=CCN1c2ccccc2[C@]23C[C@@H](C(=O)OC)N(S(=O)(=O)c4ccc([N+](=O)[O-])cc4)C2=NC(C(=O)OC)=C(C(=O)OC)[C@H]13	-4.61% [at 12.4 µM]	
C=CCOC(=O)C(C(C)=O)C(NC(=O)OC)c1ccccc1 (configuration not stated)	-4.39% [at 12.4 µM]	
C=C[C@](C)(O)CCC1C(=C)CCC2[C@@](C)(CO)CCC[C@@]12C (some centres not stated)	-2.39%	
Cc1c(S(=O)(=O)O)oc2c1C(=O)C(=O)c1c-2ccc2c1CCCC2(C)C		31.6 µM (active)

SMILES	activity change, negative = inhibition	Potency
C=CC1=C2C=C(C3CC3)N(C(CO)CO)C=C2C(=O)C(C)(OC(=O)c2ccco2)C1=O (configuration not stated)	-12.4% [at 12.4 µM]	
CCOC(=O)c1c(C)[nH]c2c1-c1ccccc1C(=O)C2=O		2.82 µM (active)
CO[C@H]1COC(=O)[C@@H](C)NC(=O)C/C=C\[C@@H](C)[C@H](OC)COC(=O)C/C=C\[C@@H]1C	0.711% [at 12.4 µM]	
COc1ccccc1CNc1ccnc(-c2c(C)noc2C)n1	-3.97%	
Cc1ccc(OCCCC(=O)Nc2ccc(S(=O)(=O)Nc3cc(C)nc(C)n3)cc2)cc1	-3.4%	
O=c1cc(-c2ccc(O)cc2)oc2c(-c3cc(-c4cc(=O)c5c(O)cc(O)cc5o4)ccc3O)c(O)ccc12	0.459%	
CC(C)CN1CCc2nc(-c3ccccc3)c3c(c2C1)COC(C)C3 (configuration not stated)	-4.43% [at 12.4 µM]	
CCCC(=O)Nc1ccc(NC(=O)c2sc3ccccc3c2Cl)cc1	-4.36%	
C=CCC(C)(O)c1ccco1 (configuration not stated)	1.35%	
O=C(NCCSc1ccccc1)c1ccco1	-7.71%	
O=C(c1cnccn1)N1CCC[C@@]2(CCN(Cc3ccncc3)C2)C1	4.22%	
COc1cccc(Nc2nc(N)c([N+](=O)[O-])c(NCc3ccco3)n2)c1		3.55 µM (active)
CC/C=C\C/C=C\C/C=C\C/C=C\C/C=C\C/C=C\CCC(=O)NC(C)C(=O)O (configuration not stated)	3.92%	
O=C(CCOc1ccccc1)N(Cc1cccnc1)c1nc2ccc(Cl)cc2s1	-2.17%	
CC(=O)OCC1OC(C#Cc2ccccc2Cl)C=CC1OC(C)=O (configuration not stated)	2.5% [at 12.4 µM]	
Cc1ccc(CCNC(=O)C2CCN(c3nnc(-n4cccc4CNc4ccc(C)cc4)s3)CC2)cc1	-9.92%	
COc1ccc(-c2nc3ccc(C(=O)NCc4ccc(C)cc4)cc3nc2-c2ccc(OC)cc2)cc1	-3.72%	
Cc1c(CCNC(=O)c2ccc(C(F)(F)F)cc2)sc2nc(-c3ccc(F)cc3)nn12	1.17%	
COC1C[C@@H](O[C@@H]2C(C)C(=O)OC(C)C(C)C(O)C(C)C(=O)[C@@]3(CO3)CC(C)C(OC3OC(C)CC(N(C)C)C3O)C2C)OC(C)[C@@H]1O (some centres not stated)	-4.86%	
C#CCC(C(=O)OC)(C(=O)OC)C(C[N+](=O)[O-])c1ccccc1 (configuration not stated)	0.0811% [at 12.4 µM]	
Cc1cc(N(C)C)nc(Cl)n1		inactive
